# Measurements reported in PubChem BioAssay (Tox21).
# Values without a mark were called inactive. Records with an inconclusive call do not appear. Where a call stands in place of a potency, no number is given. Activity calls are given as the source filed them. Calls come from the whole dose curve; as a rule, active = well fitted curve in the direction sought with a large enough effect in the repeat runs; inconclusive = weak or mixed curves; inactive = no such curve, though single readings can be large; an effect the other way counts as inactive or inconclusive.
# How the values were obtained:
# [1] = Human pregnane X receptor (PXR) small molecule agonists, qHTS cell viability counter screen (AID 1346977); note: nearly all actives have a fitted effect of over 50% in size
# In short: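 Cytotoxicity counter screen run in the same wells as the PXR luciferase assay, using PXR-Luc HepG2 cells in charcoal-stripped serum medium. Viability: CellTiter-Fluor fluorescence after 24hr compound treatment.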
# [2] = Caspase-3/7 induction in HepG2 cells by small molecules, qHTS assay (AID 1346978); note: nearly all actives have a fitted effect of over 15% in size
# In short: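 Wild-type HepG2 cells (2,000/well) were settled 5 h at 37 C, 5% CO2, then exposed to compounds in DMSO for 17 h. Caspase-3/7 activity was read by luminescence 30 min after adding Caspase-Glo 3/7 reagent at room temperature.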
# [3] = Caspase-3/7 induction in CHO-K1 cells by small molecules, qHTS cell viability counter screen (AID 1346979); note: nearly all actives have a fitted effect of over 35% in size; note: potency is the fitted concentration of half-maximal effect
# In short: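 Cytotoxicity counter screen run in parallel with the caspase-3/7 assay: CHO-K1 cells, 16hr compound treatment at 37C, then CellTiter-Fluor for 1hr before fluorescence reading.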
# [4] = Caspase-3/7 induction in CHO-K1 cells by small molecules, qHTS assay (AID 1346980); note: nearly all actives have a fitted effect of over 15% in size
# In short: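 Wild-type cells were seeded at 1,500 per well and settled 5 hr at 37 C, 5% CO2, then exposed to DMSO-dissolved compounds for 17 hr. Caspase-Glo 3/7 reagent was added, and luminescence was read after 30min at room temperature.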
# [5] = Caspase-3/7 induction in HepG2 cells by small molecules, qHTS cell viability counter screen (AID 1346981); note: series mostly up to about 92 µM; nearly all actives have a fitted effect of over 30% in size
# In short: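 In this quantitative HTS counter screen, compounds delivered in DMSO were left on unmodified HepG2 cells for 16 hr at 37 C. Viability was then determined fluorometrically with CellTiter-Fluor, in parallel with caspase-3/7 induction in the same wells.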
# [6] = molecular target: Nuclear receptor subfamily 1 group I member 2 (Homo sapiens) (UniProt O75469); assay: Human pregnane X receptor (PXR) small molecule agonists, qHTS assay (AID 1346982); note: nearly all actives have a fitted effect of over 35% in size; note: potency is the fitted concentration of half-maximal effect
# Sequence of Nuclear receptor subfamily 1 group I member 2 (Homo sapiens) (O75469 whole entry, looked up): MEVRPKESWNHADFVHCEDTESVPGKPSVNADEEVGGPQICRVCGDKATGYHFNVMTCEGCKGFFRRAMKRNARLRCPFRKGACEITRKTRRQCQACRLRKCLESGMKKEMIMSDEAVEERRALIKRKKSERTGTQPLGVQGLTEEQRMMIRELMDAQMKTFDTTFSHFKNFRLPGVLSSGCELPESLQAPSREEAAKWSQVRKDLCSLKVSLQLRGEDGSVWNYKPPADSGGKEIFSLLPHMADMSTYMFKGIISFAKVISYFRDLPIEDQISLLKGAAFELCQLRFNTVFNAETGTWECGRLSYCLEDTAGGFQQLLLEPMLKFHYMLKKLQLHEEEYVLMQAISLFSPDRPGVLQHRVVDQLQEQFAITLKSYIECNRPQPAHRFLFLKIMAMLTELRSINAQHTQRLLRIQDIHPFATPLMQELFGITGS
# In short: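 Reporter HepG2 cells expressing PXR-Luc are cultured in charcoal-stripped FBS (5%), treated with compounds for 24 hr at 37 C, and assayed by ONE-Glo luminescence after 30 min at room temperature.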
# [7] = molecular target: Nuclear receptor subfamily 1 group I member 2 (Rattus norvegicus) (UniProt Q9R1A7); assay: Rat pregnane X receptor (rPXR) activation by small molecules, qHTS assay (AID 1346983); settings: rPXR luciferase reporter cells, One-Glo luminescence, 24 h; max activation: stronger effect = higher value; note: nearly all actives have a fitted effect of over 20% in size; note: potency is the fitted concentration of half-maximal effect
# Sequence of Nuclear receptor subfamily 1 group I member 2 (Rattus norvegicus) (Q9R1A7 whole entry, looked up): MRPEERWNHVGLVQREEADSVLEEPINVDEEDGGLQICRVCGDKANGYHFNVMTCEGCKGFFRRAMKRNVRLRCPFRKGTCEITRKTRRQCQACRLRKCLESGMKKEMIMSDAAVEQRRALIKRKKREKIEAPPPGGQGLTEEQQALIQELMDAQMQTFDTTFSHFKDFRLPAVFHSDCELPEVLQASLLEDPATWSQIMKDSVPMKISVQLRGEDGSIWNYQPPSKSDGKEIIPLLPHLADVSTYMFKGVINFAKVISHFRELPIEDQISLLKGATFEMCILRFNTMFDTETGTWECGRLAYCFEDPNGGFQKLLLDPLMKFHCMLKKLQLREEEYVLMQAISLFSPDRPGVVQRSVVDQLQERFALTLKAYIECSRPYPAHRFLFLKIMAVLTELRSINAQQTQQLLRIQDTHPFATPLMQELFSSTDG
# In short: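 Cell-based rPXR luciferase reporter assay, 2,000 cells per well, rested 5hr at 37 C before compound addition in DMSO, then 24 hr at 37 C. One-Glo reagent was added and luminescence read after 30 min at room temperature.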
# [8] = molecular target: Nuclear receptor subfamily 1 group I member 2 (Homo sapiens) (UniProt O75469); assay: CYP3A4 induction through human pregnane X receptor (PXR) by small molecules, qHTS assay (AID 1346984); note: nearly all actives have a fitted effect of over 40% in size
# In short: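 Induction measured in HepG2-based DPX-2 cells co-expressing human PXR and a CYP3A4 promoter-driven luciferase. After a 24-hour compound exposure, cells received CYP3A4 luciferin substrate at 3uM final for 3 hours, and light output was then recorded.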
# [9] = molecular target: Nuclear receptor subfamily 1 group I member 2 (Homo sapiens) (UniProt O75469); assay: Human pregnane X receptor (PXR) activation by small molecules, qHTS assay (AID 1346985); note: nearly all actives have a fitted effect of over 40% in size
# In short: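 DPX-2 cells (HepG2 co-transfected with a PXR response element and a CYP3A4-promoter luciferase construct) were seeded at 2,000 per well, rested 5 hr at 37C, then exposed to DMSO-dissolved compounds for 24 hr. Activation was read as luciferase luminescence.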
# [10] = molecular target: Cytochrome P450 2C19 (Homo sapiens) (UniProt P33261); assay: Cytochrome P450 Family 2 Subfamily C Member 19 (CYP2C19) small molecule antagonists: luciferase reporter qHTS assay (AID 1671197); note: nearly all actives have a fitted effect of over 65% in size; note: potency is the fitted concentration of half-maximal effect
# Sequence of Cytochrome P450 2C19 (Homo sapiens) (P33261 whole entry, looked up): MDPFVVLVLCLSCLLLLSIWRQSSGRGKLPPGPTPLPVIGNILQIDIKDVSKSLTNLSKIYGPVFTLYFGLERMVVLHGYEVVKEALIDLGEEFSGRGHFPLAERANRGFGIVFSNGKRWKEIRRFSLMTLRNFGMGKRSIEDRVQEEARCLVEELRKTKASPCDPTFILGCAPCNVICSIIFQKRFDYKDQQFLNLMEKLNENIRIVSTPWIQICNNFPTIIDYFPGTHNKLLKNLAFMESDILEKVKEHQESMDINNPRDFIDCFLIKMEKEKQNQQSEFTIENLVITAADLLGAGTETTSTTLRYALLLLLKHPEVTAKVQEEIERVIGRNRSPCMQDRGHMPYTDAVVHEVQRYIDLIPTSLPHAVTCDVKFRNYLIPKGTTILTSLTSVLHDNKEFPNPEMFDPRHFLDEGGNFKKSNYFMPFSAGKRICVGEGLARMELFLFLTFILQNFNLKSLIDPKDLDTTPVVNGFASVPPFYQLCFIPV
# In short: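 Quantitative high-throughput screen of the Tox21 library using CYP2C19 with proluciferin substrate. Reaction: NADPH regeneration, 37C, 1 h, after 10 min compound preincubation at room temperature. Readout: luminescence.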
# [11] = molecular target: Cytochrome P450 2C9 (Homo sapiens) (UniProt P11712); assay: Cytochrome P450 Family 2 Subfamily C Member 9 (CYP2C9) small molecule antagonists: luciferase reporter qHTS assay (AID 1671198); note: series mostly up to about 120 µM; nearly all actives have a fitted effect of over 50% in size
# Sequence of Cytochrome P450 2C9 (Homo sapiens) (P11712 whole entry, looked up): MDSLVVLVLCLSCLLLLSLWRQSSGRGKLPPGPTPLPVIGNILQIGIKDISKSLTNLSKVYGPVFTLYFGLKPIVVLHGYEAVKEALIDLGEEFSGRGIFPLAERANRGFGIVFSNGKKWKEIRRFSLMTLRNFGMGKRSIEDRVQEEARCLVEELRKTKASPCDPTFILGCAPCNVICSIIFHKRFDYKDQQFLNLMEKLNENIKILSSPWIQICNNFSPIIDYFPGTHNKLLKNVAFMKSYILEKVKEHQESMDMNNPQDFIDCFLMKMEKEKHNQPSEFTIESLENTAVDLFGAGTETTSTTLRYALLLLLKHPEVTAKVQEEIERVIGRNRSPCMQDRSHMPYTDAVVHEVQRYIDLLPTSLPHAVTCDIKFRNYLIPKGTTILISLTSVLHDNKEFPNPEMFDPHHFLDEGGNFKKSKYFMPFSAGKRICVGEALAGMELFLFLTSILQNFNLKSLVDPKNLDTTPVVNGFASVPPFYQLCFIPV
# In short: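 CYP2C9 activity was measured with a P450-Glo proluciferin substrate. Enzyme–substrate mix was held with compound for 10 min at room temperature, then NADPH regeneration solution was added for 1 h at 37C. Luciferin product was read as luminescence.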
# [12] = molecular target: Cytochrome P450 1A2 (Homo sapiens) (UniProt P05177); assay: Cytochrome P450 Family 1 Subfamily A Member 2 (CYP1A2) small molecule antagonists: luciferase reporter qHTS assay (AID 1671199); note: series mostly up to about 120 µM; nearly all actives have a fitted effect of over 50% in size
# Sequence of Cytochrome P450 1A2 (Homo sapiens) (P05177 whole entry, looked up): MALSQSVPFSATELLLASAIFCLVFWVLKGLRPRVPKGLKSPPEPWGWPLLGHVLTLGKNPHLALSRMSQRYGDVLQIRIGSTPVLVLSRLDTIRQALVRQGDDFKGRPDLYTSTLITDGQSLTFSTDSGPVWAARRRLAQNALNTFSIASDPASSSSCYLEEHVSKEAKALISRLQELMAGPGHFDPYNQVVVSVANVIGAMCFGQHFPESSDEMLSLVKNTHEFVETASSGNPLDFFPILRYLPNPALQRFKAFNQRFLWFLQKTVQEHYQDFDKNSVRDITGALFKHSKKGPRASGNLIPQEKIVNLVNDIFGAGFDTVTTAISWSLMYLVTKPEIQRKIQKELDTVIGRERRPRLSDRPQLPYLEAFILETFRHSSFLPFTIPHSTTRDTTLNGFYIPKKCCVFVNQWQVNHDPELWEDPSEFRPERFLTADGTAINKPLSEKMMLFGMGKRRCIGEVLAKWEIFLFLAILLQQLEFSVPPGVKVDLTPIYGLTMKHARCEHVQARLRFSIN
# In short: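 Steps: enzyme-substrate mix dispensed; test compounds and furafylline control pinned in; 10 min room temperature; NADPH regeneration solution added, 1 h; reaction stopped with luciferin detection reagent; luminescence read after 20 min.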
# [13] = molecular target: Voltage-gated inwardly rectifying potassium channel KCNH2 (Homo sapiens) (UniProt Q12809); assay: Human Ether-a-go-go-Related Gene (hERG) channel small molecule antagonists: fluorescence cell-based qHTS assay (AID 1671200);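 note: hERG-expressing U2OS cells given a thallium stimulus after FluxOR II dye loading; series mostly up to about 77 µM; nearly all actives have a fitted effect of over 50% in size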
# Sequence of Voltage-gated inwardly rectifying potassium channel KCNH2 (Homo sapiens) (Q12809 whole entry, looked up): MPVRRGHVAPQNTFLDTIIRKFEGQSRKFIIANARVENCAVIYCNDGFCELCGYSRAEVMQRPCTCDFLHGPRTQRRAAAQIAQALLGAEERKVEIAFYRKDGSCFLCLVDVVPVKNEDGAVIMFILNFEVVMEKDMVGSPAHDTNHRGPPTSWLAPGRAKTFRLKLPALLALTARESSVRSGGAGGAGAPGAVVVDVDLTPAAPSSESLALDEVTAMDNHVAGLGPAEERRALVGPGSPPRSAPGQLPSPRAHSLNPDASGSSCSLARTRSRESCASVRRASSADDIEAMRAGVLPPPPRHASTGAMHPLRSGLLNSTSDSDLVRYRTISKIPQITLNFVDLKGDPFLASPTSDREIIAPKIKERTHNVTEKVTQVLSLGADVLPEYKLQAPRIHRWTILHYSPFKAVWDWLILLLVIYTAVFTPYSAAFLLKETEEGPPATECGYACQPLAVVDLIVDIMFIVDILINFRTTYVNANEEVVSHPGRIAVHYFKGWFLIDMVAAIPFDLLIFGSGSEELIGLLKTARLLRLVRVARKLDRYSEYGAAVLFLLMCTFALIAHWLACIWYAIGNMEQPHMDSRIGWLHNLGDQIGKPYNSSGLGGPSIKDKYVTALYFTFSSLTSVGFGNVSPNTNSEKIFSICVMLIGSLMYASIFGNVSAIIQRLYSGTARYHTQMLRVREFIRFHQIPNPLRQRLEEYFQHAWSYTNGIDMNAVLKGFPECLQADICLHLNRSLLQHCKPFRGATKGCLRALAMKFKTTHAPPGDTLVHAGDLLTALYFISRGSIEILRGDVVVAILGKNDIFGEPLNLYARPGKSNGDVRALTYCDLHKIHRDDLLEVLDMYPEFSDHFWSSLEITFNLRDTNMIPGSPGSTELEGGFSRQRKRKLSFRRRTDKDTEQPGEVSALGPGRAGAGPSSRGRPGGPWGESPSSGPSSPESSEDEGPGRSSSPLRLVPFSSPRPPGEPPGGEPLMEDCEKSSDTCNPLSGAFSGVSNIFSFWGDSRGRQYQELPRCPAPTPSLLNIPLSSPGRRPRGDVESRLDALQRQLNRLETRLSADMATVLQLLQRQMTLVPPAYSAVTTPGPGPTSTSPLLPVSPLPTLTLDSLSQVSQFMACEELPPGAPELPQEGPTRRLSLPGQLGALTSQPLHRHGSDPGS
# In short: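 Fluorescence at 540 nm emission (480 nm excitation) was recorded kinetically for 2 min at 1-second intervals once the thallium-containing stimulus reached cells previously loaded with FluxOR II dye.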
# [14] = molecular target: Cytochrome P450 3A4 (Homo sapiens) (UniProt P08684); assay: Cytochrome P450 Family 3 Subfamily A Member 4 (CYP3A4) small molecule antagonists: luciferase reporter qHTS assay (AID 1671201)
# Sequence of Cytochrome P450 3A4 (Homo sapiens) (P08684 whole entry, looked up): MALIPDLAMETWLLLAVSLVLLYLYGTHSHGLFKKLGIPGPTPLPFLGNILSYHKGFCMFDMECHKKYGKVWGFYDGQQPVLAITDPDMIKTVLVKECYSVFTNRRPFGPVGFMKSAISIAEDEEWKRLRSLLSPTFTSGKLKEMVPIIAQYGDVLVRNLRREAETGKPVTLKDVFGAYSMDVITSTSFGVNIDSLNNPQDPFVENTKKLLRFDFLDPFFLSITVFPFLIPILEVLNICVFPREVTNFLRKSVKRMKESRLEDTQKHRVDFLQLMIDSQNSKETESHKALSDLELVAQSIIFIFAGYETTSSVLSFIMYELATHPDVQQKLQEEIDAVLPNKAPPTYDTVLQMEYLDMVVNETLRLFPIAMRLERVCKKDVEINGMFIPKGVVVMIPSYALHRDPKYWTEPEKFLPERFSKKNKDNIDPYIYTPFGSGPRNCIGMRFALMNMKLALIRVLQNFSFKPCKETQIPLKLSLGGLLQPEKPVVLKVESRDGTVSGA
# In short: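 qHTS, 1536-well. CYP3A4 + proluciferin substrate, cpd 10 min RT → NADPH regen 1 h RT → detection reagent 20 min → luminescence (RLU). Ketoconazole positive control.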
# [15] = molecular target: Cytochrome P450 2D6 (Homo sapiens) (UniProt P10635); assay: Cytochrome P450 Family 2 Subfamily D Member 6 (CYP2D6) small molecule antagonists: luciferase reporter qHTS assay (AID 1671196); note: nearly all actives have a fitted effect of over 50% in size; note: potency is the fitted concentration of half-maximal effect
# Sequence of Cytochrome P450 2D6 (Homo sapiens) (P10635 whole entry, looked up): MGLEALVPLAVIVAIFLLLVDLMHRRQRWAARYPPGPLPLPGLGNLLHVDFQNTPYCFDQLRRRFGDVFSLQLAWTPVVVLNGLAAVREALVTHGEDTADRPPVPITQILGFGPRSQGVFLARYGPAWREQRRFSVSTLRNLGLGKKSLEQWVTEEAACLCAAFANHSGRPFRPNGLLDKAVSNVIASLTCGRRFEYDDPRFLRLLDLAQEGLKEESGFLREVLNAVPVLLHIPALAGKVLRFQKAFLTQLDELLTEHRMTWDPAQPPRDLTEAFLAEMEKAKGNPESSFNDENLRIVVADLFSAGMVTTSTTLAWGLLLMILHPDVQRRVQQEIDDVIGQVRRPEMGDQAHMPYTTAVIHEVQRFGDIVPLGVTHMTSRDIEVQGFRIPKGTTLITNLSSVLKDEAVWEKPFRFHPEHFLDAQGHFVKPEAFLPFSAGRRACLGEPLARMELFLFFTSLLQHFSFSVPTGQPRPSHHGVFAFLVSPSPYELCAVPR
# In short: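 Test chemicals meet CYP2D6 plus proluciferin substrate (10 min, RT); NADPH regenerating solution then drives turnover for 1 h. Detection reagent halts the reaction; luminescence measured after 20 min.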
SMILES,Potency [1],outcome [2],Potency [3],outcome [4],Potency [5],Potency [6],max activation [7],Potency [8],Potency [9],Potency [10],Potency [11],Potency [12],Potency [13],Potency [14],Potency [15],Potency [7]
CC(N)C12CC3CC(CC(C3)C1)C2 (stereo not drawn),inactive,inactive,inactive,inactive,inactive,inactive,8.41%,inactive,inactive,inactive,inactive,inactive,inactive,inactive,–,–
CCN[C@H]1C[C@H](C)S(=O)(=O)c2sc(S(N)(=O)=O)cc21,inactive,inactive,inactive,inactive,inactive,inactive,0.198%,inactive,–,–,inactive,inactive,inactive,inactive,inactive,–
COC(=O)C1=C(C)NC(C)=C(C(=O)OC(C)C)C1c1cccc2nonc12 (stereo not drawn),inactive,inactive,26.6 µM (active),inactive,inactive,1.33 µM (active),–,inactive,–,–,–,–,inactive,–,–,10 µM (active)
CC[C@H]1OC(=O)[C@H](C)[C@@H](O[C@H]2C[C@@](C)(OC)[C@@H](O)[C@H](C)O2)[C@H](C)[C@@H](O[C@@H]2O[C@H](C)C[C@H](N(C)C)[C@H]2O)[C@](C)(OC)C[C@@H](C)C(=O)[C@H](C)[C@@H](O)[C@]1(C)O,inactive,inactive,inactive,inactive,inactive,inactive,-0.482%,inactive,inactive,63.8 µM (active),inactive,inactive,inactive,–,inactive,–
CC(=O)Oc1cccc(C)c1,inactive,inactive,inactive,inactive,inactive,inactive,-3.04%,inactive,–,inactive,inactive,inactive,inactive,inactive,inactive,–
CCCCCCCCCCCCCCCCCCO,inactive,inactive,inactive,inactive,inactive,inactive,-0.712%,inactive,–,inactive,inactive,inactive,inactive,inactive,–,–
CC[N+](C)(CC)CCOC(=O)C1c2ccccc2Oc2ccccc21,inactive,inactive,inactive,inactive,inactive,inactive,0.786%,inactive,–,inactive,–,–,inactive,–,2.75 µM (active),–
Cc1ccnc(NS(=O)(=O)c2ccc(N)cc2)n1,inactive,inactive,inactive,inactive,inactive,inactive,-0.793%,inactive,inactive,inactive,inactive,inactive,inactive,inactive,–,–
CCCCc1nc(Cl)c(CO)n1Cc1ccc(-c2ccccc2-c2nn[nH]n2)cc1,inactive,inactive,inactive,inactive,inactive,inactive,-3.95%,inactive,–,inactive,–,inactive,inactive,–,–,–
